High-throughput results: PubChem BioAssay, National Center for Advancing Translational Sciences (NCATS)
This is a sample that favours compounds with a hit; in the whole collection about 7.5% have one here.
SMN2 splice enh: enhancers of SMN2 splice variant expression. HEK293 SMN2-luciferase splicing reporter, luminescence, 30-36 h. Potency, µM (highest dose often 46.1 µM), inactives show at the highest dose activity change, positive = activation, actives largely listed as activators. 210,000 compounds, 2.8% hits; further: % of control where 0% means no effect; nearly all actives have a fitted effect of over 55% in size
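HEK293 cells carry an SMN2 […]–luciferase reporter in which exon 7 inclusion puts luciferase in frame. Cells were plated 10-12 h before compound addition, then incubated 30-36 h at 37C. ONE-Glo luminescence was read; sodium butyrate at 4.5 mM final served as control.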
FLuc modulator: firefly luciferase modulation, counter-screen for miR-21 project | P08659 | purified FLuc, Km substrates, luminescence inhibition | Potency, µM (highest dose often 57.5 µM), without a hit: at the highest dose activity change, negative = inhibition, hits mostly inhibitors | 360,000 compounds, 6.9% hits;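 further: plate controls were vehicle for no effect and reference inhibitor for full effect; nearly all actives have a fitted effect of over 55% in size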
Target sequence (P08659 whole entry, looked up): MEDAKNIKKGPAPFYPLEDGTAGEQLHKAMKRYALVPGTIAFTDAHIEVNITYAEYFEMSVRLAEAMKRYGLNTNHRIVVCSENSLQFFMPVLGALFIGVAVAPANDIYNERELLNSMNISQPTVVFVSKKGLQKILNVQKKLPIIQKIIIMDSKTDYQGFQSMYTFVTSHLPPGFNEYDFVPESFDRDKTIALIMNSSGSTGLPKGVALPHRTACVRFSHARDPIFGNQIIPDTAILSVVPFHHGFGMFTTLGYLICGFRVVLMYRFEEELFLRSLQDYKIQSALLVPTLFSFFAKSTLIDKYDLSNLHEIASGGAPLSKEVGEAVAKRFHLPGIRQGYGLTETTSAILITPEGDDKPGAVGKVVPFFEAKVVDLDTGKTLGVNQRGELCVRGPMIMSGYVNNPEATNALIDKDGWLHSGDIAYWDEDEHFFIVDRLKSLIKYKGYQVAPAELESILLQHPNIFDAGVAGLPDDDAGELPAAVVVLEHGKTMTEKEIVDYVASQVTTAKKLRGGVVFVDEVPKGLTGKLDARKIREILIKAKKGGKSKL
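Biochemical qHTS of compounds, final roughly 60 µM downward over six points, against 10 nM purified firefly luciferase using Km concentrations of substrates (10 uM D-luciferin, 10 uM ATP) in Tris acetate pH 7.5 buffer; luminescence output.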
NPC1 prom act: NPC1 promoter activation; Huh7 NPC1 promoter luciferase reporter, 24 h; Potency, µM (series often up to 9.22 µM), for the others: at the highest dose activation, hits mostly activators; 320,000 compounds, 2.4% hits; further: % of control where 0% means no effect; nearly all actives have a fitted effect of over 60% in size
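Luminescence read-out of NPC1 promoter-driven luciferase in stably transfected Huh7 cells; compounds delivered in DMSO and left 24 h at 37C, 5% CO2, qHTS titration format.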
ELG1 genotox: induces genotoxicity in HEK293T cells with luciferase-tagged ELG1. HEK293T ELG1-luciferase reporter, luminescence, 16 h. 330,000 compounds, 1.3% hits. Potency, µM (top dose mostly 46 µM), for the others: at the highest dose activity change, positive = activation, hits mostly activators; further: % of control where 0% means no effect; nearly all actives have a fitted effect of over 60% in size
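Genotoxicity was scored as increased ELG1-luciferase reporter signal, measured by ONE-Glo luminescence (30 min, room temperature). Compound or vehicle exposure of the HEK293T reporter cells lasted 16 hr at 37°C.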
Rab9 promoter act: Rab9 promoter activation | Huh7 Rab9 promoter-luciferase reporter, luminescence, 24 h | 320,000 compounds, 2.8% hits | Potency, µM (titrated, usually from 9.22 µM), for the others: at the top dose activation, negative = inhibition, actives largely listed as activators; further: % of control where 0% means no effect; nearly all actives have a fitted effect of over 60% in size
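Luminescence from Amplite-detected luciferase (10 minutes, ambient) reports Rab9 promoter activation. Before that, stable Rab9-luciferase Huh7 cells (1500/well, reduced-serum OP-MEM I plus 10% FBS) were exposed to compound for 24 hours at 37C.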
KinaseGlo FLuc: Kinase-Glo luciferase inhibition (counter-screen). Q27757. Kinase-Glo luciferase, ATP luminescence, 8 min. Potency, µM (highest dose often 38.3 µM), for inactives: at the top dose activity change, negative = inhibition, actives largely listed as inhibitors. 200,000 compounds, 0.28% hits. AID 1379; further: on the % scale 0 is the no-effect control and ±100 the full control effect; nearly all actives have a fitted effect of over 60% in size
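Inhibition of Kinase-Glo luciferase light generation was assessed at 10 uM ATP in pH 7.2 imidazole buffer, with luminescence measured after eight minutes at ambient temperature.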
* = called active by the depositor; [ ] = remark or other dose. The call rests on the fitted dose curve; in most records, active means well fitted curve in the direction sought with a large enough effect; inconclusive means small, poorly fitted or top-dose-only effect, or another doubt; inactive means no such curve, though single readings can be large; an effect the other way counts as inactive or inconclusive. Potency means the concentration at half of the fitted maximal effect.

Results for Cc1cc2c([nH]c3ccccc32)c2c1OC(C)(C)C=C2 ?
FLuc modulator: 11µM*; NPC1 prom act: 3.2µM*; ELG1 genotox: inconclusive; Rab9 promoter act: 3.2µM*

What do the screens show for `CC1CCc2sc(C(=O)Nc3ccc(N4CCOCC4)cc3)cc2C1` (stereo not given)?
SMN2 splice enh: -27%; FLuc modulator: inconclusive; NPC1 prom act: 5%; ELG1 genotox: -7%; Rab9 promoter act: -2%; KinaseGlo FLuc: -1%

Results for NC(C(=O)N[C@@H]1C(=O)N2C(C(=O)O)=C(Cl)CS[C@H]12)c1ccccc1 (stereo not given in full) ?
SMN2 splice enh: -10%; NPC1 prom act: 11%[46.1 µM]; Rab9 promoter act: 6%[46.1 µM]; KinaseGlo FLuc: -3%

What do the screens show for `CCOC(=O)Cc1csc(NC(=O)COc2ccccc2OCC)n1`?
SMN2 splice enh: -5%; FLuc modulator: -3%; NPC1 prom act: 1%; ELG1 genotox: 1%; Rab9 promoter act: 6%; KinaseGlo FLuc: -5%

How did O=C(Cn1c(=O)n(-c2ccccc2)c(=O)c2c3c(sc21)CCCC3)Nc1ccc(F)cc1F do in these assays?
SMN2 splice enh: -1%; FLuc modulator: -7%

How did CCC(=NCc1ccco1)c1c(C(F)(F)F)[nH]n(-c2nc3ccccc3s2)c1=O do in these assays?
SMN2 splice enh: 17%; FLuc modulator: 7.6µM*; NPC1 prom act: inconclusive; ELG1 genotox: 9.2µM*; Rab9 promoter act: inconclusive; KinaseGlo FLuc: -8%

Results for C=CCn1c(COc2ccccc2)nnc1SCC(=O)Nc1ccc2c(c1)OCCO2 ?
SMN2 splice enh: -2%; FLuc modulator: -8%; NPC1 prom act: -6%; ELG1 genotox: 4%; Rab9 promoter act: 3%; KinaseGlo FLuc: -8%

How did COc1ccc(C(=O)O/N=C(\N)c2ccccc2Cl)cc1OC do in these assays?
FLuc modulator: inconclusive; NPC1 prom act: -1%; ELG1 genotox: inconclusive; Rab9 promoter act: -2%

How did O=C(Nc1ccc(S(=O)(=O)N2CCOCC2)cc1)C1CCN(S(=O)(=O)c2ccccc2)CC1 do in these assays?
FLuc modulator: 3%; NPC1 prom act: -3%; ELG1 genotox: -8%; Rab9 promoter act: 0%

Results for CCc1cccc(CC)c1NC(=O)CN1CCc2cc(OC)c(OC)cc2C1 ?
FLuc modulator: -1%; NPC1 prom act: -22%; ELG1 genotox: -8%; Rab9 promoter act: -33%

What do the screens show for `CC(C)(C)c1ccc(/C=N/n2cnnc2)cc1`?
SMN2 splice enh: 12%; FLuc modulator: 19µM*; NPC1 prom act: 1%; ELG1 genotox: 8%; Rab9 promoter act: -8%; KinaseGlo FLuc: -1%

Results for COc1ccc(C(=O)NCCSc2ccccn2)cc1 ?
SMN2 splice enh: 2.8µM*; FLuc modulator: 2.1µM*; NPC1 prom act: 0.71µM*; ELG1 genotox: 1µM*; Rab9 promoter act: 0.4µM*; KinaseGlo FLuc: 0%

What do the screens show for `CCOC(=O)c1c(C)[nH]c(C)c1C(=O)CSc1nnc(-c2ccncc2)n1Cc1ccccc1`?
SMN2 splice enh: -8%; FLuc modulator: 0%; NPC1 prom act: 5%; ELG1 genotox: -9%; Rab9 promoter act: 23%; KinaseGlo FLuc: -1%

Results for O=c1c2c3c(sc2nc(NCCO)n1Cc1ccco1)CCCCC3 ?
SMN2 splice enh: 41%; FLuc modulator: 15µM*; NPC1 prom act: 14%; ELG1 genotox: 17%; Rab9 promoter act: 13%; KinaseGlo FLuc: -1%

What do the screens show for `Cc1[nH]n(-c2nc(-c3cccc([N+](=O)[O-])c3)cs2)c(=O)c1C`?
SMN2 splice enh: 13µM*; FLuc modulator: 4.8µM*; NPC1 prom act: inconclusive; ELG1 genotox: 16%; Rab9 promoter act: inconclusive; KinaseGlo FLuc: -3%

Results for O=C(c1cccc(Br)c1)c1coc2ccc(O)cc12 ?
FLuc modulator: 3µM*; NPC1 prom act: inconclusive; ELG1 genotox: inconclusive; Rab9 promoter act: inconclusive

What do the screens show for `O=C(Nc1nc2nccc(-c3ccccc3)n2n1)c1ccccc1`?
FLuc modulator: inconclusive; NPC1 prom act: 2.8µM*; ELG1 genotox: inconclusive; Rab9 promoter act: 2.5µM*

How did COc1cccc2cc(-c3ccccc3)c(=O)oc12 do in these assays?
SMN2 splice enh: 11µM*; FLuc modulator: 8.5µM*; NPC1 prom act: 2.5µM*; ELG1 genotox: inconclusive; Rab9 promoter act: 2.8µM*; KinaseGlo FLuc: inconclusive
